Compound activity (PubChem BioAssay)
VACV Venus inh: vaccinia inhibition (Venus reporter); Potency, µM (top dose mostly 36.5 µM), without a hit: at the highest dose activity change, negative = inhibition, actives largely listed as inhibitors; Vaccinia virus Venus reporter expression, fluorescence; 330,000 compounds, 0.46% hits; calls by dose curve; tested in A549 cells; also: potency is read from the fitted curve at half-maximal effect; nearly all actives have a fitted effect of over 30% in size
Lassa entry inh: inhibitors of Lassa virus binding or cell entry; Lassa virus pseudotype entry inhibition, cell reporter; Potency, µM (highest dose often 37.9 µM), without a hit: at the highest dose activity change, negative = inhibition, hits mostly inhibitors; 300,000 compounds, 1.2% hits; calls by dose curve; tested in HEK293 cells; also: potency is read from the fitted curve at half-maximal effect; nearly all actives have a fitted effect of over 50% in size
HCMV inh: inhibitors of human cytomegalovirus; 410,000 compounds, 4.5% hits; HFF cells, HCMV-luciferase reporter, 72 h; stronger effect = lower value; AID 1259415; activity change, negative = inhibition, % at 57.5 µM; in the data active = activity change below about -60%; inconclusive = no clear call, values can overlap the other calls; inactive = above about -39%
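Compounds were evaluated in HFFs infected with an HCMV luciferase reporter virus (MOI 1 PFU/cell). Luciferase in lysates collected 72 h post infection served as the replication measure.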
FMDV antiviral: antivirals against foot and mouth disease virus | FMDV antiviral cell-based qHTS | 410,000 compounds, 1.2% hits | Potency, µM (series often up to 57.9 µM), without a hit: at the top dose activity change, negative = inhibition, most hits filed as inhibitors | AID 1159524; calls by dose curve; tested in HEK293T cells; also: read-out not given here; potency is read from the fitted curve at half-maximal effect; nearly all actives have a fitted effect of over 45% in size
MARV entry inh: inhibitors of Marburg virus binding or cell entry; Marburg virus pseudotyped entry inhibition, cell reporter; Potency, µM (highest dose often 37.8 µM), for the others: at the top dose activity change, negative = inhibition, most hits filed as inhibitors; 300,000 compounds, 1.8% hits; AID 540276; calls by dose curve; tested in HEK293 cells; also: potency is read from the fitted curve at half-maximal effect
Vaccinia mCherry: inhibitors of vaccinia virus infection (mCherry reporter signal). Vaccinia virus mCherry reporter infection, fluorescence. Potency, µM (titrated, usually from 36.5 µM), without a hit: at the top dose activity change, negative = inhibition, actives largely listed as inhibitors. 310,000 compounds, 0.63% hits; calls by dose curve; tested in A549 cells; also: potency is read from the fitted curve at half-maximal effect; nearly all actives have a fitted effect of over 35% in size
Starred values were filed as active, the others as inactive; i = inactive; ? = inconclusive; nt = not tested or not shown; [ ] = remark or other dose. In the library only some 6.5% were active in any assay of this set; here they are far more common. % is scaled to controls: 0 for no effect and ±100 for the full control effect.

SMILES | VACV Venus inh | Lassa entry inh | HCMV inh | FMDV antiviral | MARV entry inh | Vaccinia mCherry
COc1ccc(C)cc1-n1nnc(C(=O)Nc2cccc(SC)c2)c1C | -10% | -3%[46.1 µM] | -29 | ? | -23%[46.1 µM] | -24%
Nc1nc(-c2cc(O)ccc2[N+](=O)[O-])cc(-c2ccccc2)c1[N+](=O)[O-] | -11% | -21%[46.1 µM] | -69* | -24% | -7%[46.1 µM] | -13%
COc1ccccc1NC(=S)NN=C(C)c1ccccn1 | ? | 0.28µM* | -102* | 1% | ? | ?
Cc1c(Cl)cccc1NC(=O)CSc1ccc(-c2ccccn2)nn1 | -4% | 1%[46.1 µM] | -10 | 4% | nt | -7%
CSc1ccc(CCNC(=O)C2CCCN(S(=O)(=O)N(C)c3ccc(F)cc3)C2)cc1 (centres undefined) | -22% | -18%[46.1 µM] | ? | 35µM* | nt | -7%
OC(CN1CCC(Cc2ccc(F)cc2)CC1)c1ccc(Cl)cc1 (centres undefined) | nt | ? | nt | -5% | 7.1µM* | nt
Cc1ccccc1NC(=S)N(Cc1ccccn1)Cc1ccccc1Cl | -7% | ? | ? | 28% | ? | -14%
Cc1cc(C)cc(NC(=O)Cn2cc3c(n2)CCCCC3)c1 | nt | nt | nt | nt | -1% | nt
Cc1ccc(S(=O)(=O)N2CCN(C(=O)c3cc4c(C)nn(-c5ccccc5C)c4s3)CC2)cc1 | ? | ? | -34 | -31% | 18µM* | ?
O=S(=O)(c1ccccc1F)N1CCC(Oc2ccc(-n3cnnn3)cc2)CC1 | ? | ? | -62* | -6% | -20%[46.1 µM] | -23%
Cc1cccc2cc(CN(C(=O)c3ccc(-c4ccc(F)cc4)cc3)C3CC3)c(N3CCC(O)CC3)nc12 | -20% | nt | nt | -19% | nt | ?
CC(=O)Nc1ccc(S(=O)(=O)Oc2ccc(C(=S)N3CCC(O)CC3)cc2)cc1 | -15% | 4% | -72* | ? | ? | -8%
COC(=O)[C@@H]1CCCN1Cc1ccc2c(c1)CN(Cc1cccn1-c1ncccn1)CCO2 | -3% | nt | nt | ? | nt | -9%
CC(C)C[C@H](N)c1nnc(SCc2ccc(Cl)cc2Cl)o1 | 0% | -20%[46.1 µM] | 9 | -26% | ? | -6%
Cc1sc2nc(CSc3ccccc3)nc(N3CCN(C)CC3)c2c1C | -29% | ? | ? | ? | ? | 1%
COc1ccc2c(c1)CO[C@H]([C@H](O)CO)[C@H]2C=CC#Cc1ccc(C(C)(C)C)cc1 | nt | nt | nt | nt | -9%[14.2 µM] | nt
Cc1ccc(NC(=O)NNS(=O)(=O)c2ccc(Br)cc2)cc1 | -9% | 0% | 38 | -17% | ? | nt
O=C(COC(=O)c1c2c(nc3ccccc13)CCN(Cc1ccccc1)C2)Nc1c(F)cccc1F | -18% | ? | -96* | -15% | ? | ?
O=C(Nc1ccc(Cl)c(C(F)(F)F)c1)NC1CC2CCCC(C1)N2Cc1ccccc1 (centres undefined) | ? | ? | ? | ? | 8.9µM* | ?
CC(NC(=O)CN1C(=O)COc2ccc(S(=O)(=O)N3CCCCCC3)cc21)c1ccccc1 (centres undefined) | -8% | 1%[46.1 µM] | -7 | 12% | 10%[46.1 µM] | -5%
O=C(Nc1cccc(F)c1)[C@H](CSCc1ccccc1)N1Cc2ccccc2C1=O | -11% | 0%[46.1 µM] | 5 | 10% | ? | -14%
COc1ccc(NC(=O)/C=C/c2cc(Br)ccc2OC)cc1 | -16% | -5% | -29 | -2% | 12% | nt
O=C(Nc1ccc(C(F)(F)F)cc1)C1CCCN1S(=O)(=O)c1cccc2cccnc12 (centres undefined) | nt | ? | -75* | -28% | ? | nt
O=C(Nc1ccc(F)cc1)N(Cc1ccco1)Cc1cc2cc3c(cc2[nH]c1=O)OCO3 | ? | -5% | ? | ? | 18µM* | nt
COCc1c(C(=O)N2CCCCC2c2cccnc2)cnn1-c1ncc2c(n1)-c1ccccc1CCC2 (centres undefined) | -4% | nt | nt | -17% | nt | -20%
Cc1cc(Sc2ncnc(N)c2[N+](=O)[O-])ncn1 | -11% | 11µM* | nt | 20µM* | ? | i
